uPA generation – cell surface uPA generation inhibition | cell surface uPA generation assay, qHTS | Potency, µM (series often up to 38.3 µM), usual class: inhibitors | 0.31% of 330,000 active; active = well fitted inhibition curve with a large enough effect; inconclusive = small, poorly fitted or top-dose-only effect; inactive = no such curve, though single readings can be large or run the other way; tested in mouse RAW 264.7 cells; note: nearly all actives have a fitted effect of over 55% in size
MmCpn inh – inhibitors of Methanococcus maripaludis chaperonin TRiC (MmCpn); AID 504842; purified Mm-Cpn ATPase, ADP Transcreener TR-FRET; 0.031% of 330,000 active; Potency, µM (series often up to 76.9 µM), most hits filed as inhibitors; note: nearly all actives have a fitted effect of over 80% in size
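Purified archaeal Mm-CPN (25nM final) preincubated 10 min at 37degC with compound, then 10uM ATP for 30 min at 37degC; ADP measured by HTRF Transcreener TR-FRET; buffer 30 mM TRIS pH 7.4, 100mM KCl, 5mM MgCl2, 1mM DTT.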
CCT chaperon mod – cytosolic chaperonin activity modulation; AID 651819; activity change, % (no concentration beside the values), hits read low; 0.3% of 360,000 active; purified chaperonin ATPase assay, HTRF ADP detection, 30 min; in the data active = activity change below about -30%
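Nucleotide hydrolysis assay: TRiC at 20–40 nM final (set by batch activity) with 10 uM ATP, 30 min at 37 °C, in presence of 76 uM compound. Detection by competitive ADP HTRF, 30 min ambient.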
GLP1R inv ag – acts as inverse agonist at human GLP-1 receptor; P43220; HEK293 GLP-1R CRE-luciferase, luminescence, 24 h; GLP-1R form is constitutively active; Potency, µM (titrated, usually from 38.3 µM), most hits filed as inhibitors; 1.6% of 410,000 active; AID 624417; note: nearly all actives have a fitted effect of over 55% in size
Target sequence (P43220 whole entry, looked up): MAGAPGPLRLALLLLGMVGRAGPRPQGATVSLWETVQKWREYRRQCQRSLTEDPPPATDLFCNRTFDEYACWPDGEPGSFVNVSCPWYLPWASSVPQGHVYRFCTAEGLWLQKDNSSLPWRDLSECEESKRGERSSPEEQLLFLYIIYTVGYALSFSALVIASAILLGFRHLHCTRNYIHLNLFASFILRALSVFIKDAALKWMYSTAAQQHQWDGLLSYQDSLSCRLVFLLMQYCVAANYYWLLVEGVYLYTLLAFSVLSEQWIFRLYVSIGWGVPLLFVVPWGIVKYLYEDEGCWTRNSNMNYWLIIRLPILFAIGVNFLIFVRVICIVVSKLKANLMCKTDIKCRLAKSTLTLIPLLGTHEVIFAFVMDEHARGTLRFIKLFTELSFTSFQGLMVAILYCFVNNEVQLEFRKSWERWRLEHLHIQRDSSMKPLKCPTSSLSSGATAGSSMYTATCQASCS
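Luminescence readout: a drop in cAMP-driven luciferase signal flags inverse agonism at a constitutively active GLP-1R stably expressed in HEK293. Compound exposure lasted 24 hr at 37 deg C, 5% CO2.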
GLP1R cytotox – cytotoxic in the GLP-1 receptor inverse agonist counter-screen; HEK293 cAMP-luciferase reporter cells, luminescence, 24 h; Potency, µM (titrated, usually from 38.3 µM), actives largely listed as inhibitors; 0.13% of 410,000 active;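 note: loss of luciferase light is scored as toxicity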
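Cells in DMEM/10% Nu serum/1% pen-strep, 1536-well format. Pre-incubated 12 h, dosed with 23 nL compound, incubated a further 24 h. Luciferase detection, 12 min at room temp, luminescence.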
GLP-1R agonist – activates the human GLP-1 receptor; P43220; HEK293 GLP-1R CRE-luciferase, luminescence, 4-6 h; cells express a hypersensitive GLP-1R form; Potency, µM (highest dose often 45.6 µM), usual class: activators; 0.007% of 380,000 active; AID 624172
Each line names hits and unclear results; the compound was inactive in the other large screens; ! = not active in a repeat. In the library only some 2.2% were active in any assay of this set; here they are far more common. Unless noted, calls come from the whole dose curve; as a rule, active = well fitted curve in the direction sought with a large enough effect; inconclusive = small, poorly fitted or top-dose-only effect, or another doubt; inactive = no such curve, though single readings can be large; an effect the other way counts as inactive or inconclusive.

COc1ccc(OC)c(S(=O)(=O)NCCc2csc3nc(-c4ccccc4)nn23)c1	none (no result: uPA generation, MmCpn inh, CCT chaperon mod, GLP-1R agonist)
CCOC(=O)c1cc(OC(=O)c2cccc([N+](=O)[O-])c2)n(-c2ccccc2)n1	CCT chaperon mod -35 (no result: uPA generation)
Cc1ccccc1CN1C(=O)c2ccccc2S1(=O)=O	GLP1R inv ag inconclusive
Fc1ccc(-c2cn3cc(Cc4ccc(Cl)cc4)sc3n2)cc1	none (no result: uPA generation, MmCpn inh, CCT chaperon mod)
CCOc1ccc(CCNC(c2cccc(Cl)c2)c2nnc(-c3ccccc3)o2)cc1OCC (stereo not drawn)	GLP1R inv ag inconclusive (no result: uPA generation, MmCpn inh, CCT chaperon mod, GLP-1R agonist)
Cc1c(N2C(=O)/C(=C/c3ccc(N(C)C)cc3)N(C)C2=S)c(=O)n(-c2ccccc2)n1C	GLP1R inv ag inconclusive, GLP1R cytotox 5.62µM (no result: MmCpn inh)
CCCC[C@@H](CN[C@H](C)CNC)NCC1CCC(C(C)(C)C)CC1 (stereo partly drawn)	uPA generation inconclusive, GLP1R inv ag 11µM, GLP1R cytotox inconclusive
O=C1C=CC(=O)N1CCNc1ncc(C(F)(F)F)cc1Cl	GLP1R inv ag 11µM, GLP1R cytotox inconclusive
COc1ccc(S(=O)(=O)NCCSc2nnnn2-c2ccccc2)cc1OC	none (no result: uPA generation, MmCpn inh, CCT chaperon mod)
Cc1cc(CNC(=O)c2cc(COc3ccc(F)c(F)c3)on2)nn1C	none
CCOC(=O)c1sc(=S)n(-c2ccccc2)c1C	none
Cc1ccc(C(=O)N/C(=C\c2ccc(-c3cc(Cl)ccc3Cl)o2)C(=O)NCc2cccnc2)cc1	GLP1R inv ag inconclusive
O=C(NCC1CCCO1)C(c1cccs1)N(Cc1ccccc1Cl)C(=O)c1ccc(-c2ccccc2)[nH]1 (stereo not drawn)	GLP1R inv ag 2.5µM
Cc1c(C)c2c(c(C)c1OC(=O)CCC(=O)O)CC[C@@](C)(CCC[C@H](C)CCC[C@H](C)CCCC(C)C)O2	none (no result: uPA generation, MmCpn inh, CCT chaperon mod, GLP1R inv ag, GLP1R cytotox)
O=C(c1ccc(-c2nc3ccccc3s2)s1)N1CCOCC1	uPA generation inconclusive, GLP1R inv ag 1.26µM
Cc1nnnn1/C(=C\c1ccccc1)C(=O)OCC(=O)N(C)C1CCS(=O)(=O)C1 (stereo not drawn)	none
CCCOc1ccc(-c2nc(N3CCN(C)CC3)c3ccccc3n2)cc1	uPA generation inconclusive, GLP1R inv ag inconclusive
CCCOc1ccc(-c2nc(N3CCN(CC)CC3)c3ccccc3n2)cc1	uPA generation inconclusive, GLP1R inv ag 7.94µM
CCOC(=O)C1(CCCc2ccccc2)CCN(Cc2nccn2CC)CC1	GLP1R inv ag 10µM, GLP1R cytotox 13µM
N=c1n(CCN2CCCC2)c2ccccc2n1CC(O)c1ccco1 (stereo not drawn)	none
Clc1ccccc1CN(Cc1ccco1)Cc1nnnn1C1CCCC1	CCT chaperon mod -69.6
COc1cc(/C=C/c2ccc3c(Br)cc(Br)c(O)c3n2)ccc1O	GLP1R inv ag 7.94µM, GLP1R cytotox inconclusive
COc1cc(OC)c(NS(=O)(=O)c2ccc3c(c2)CCCN3C(C)=O)cc1Cl	none (no result: uPA generation, MmCpn inh, CCT chaperon mod, GLP-1R agonist)
Cc1ccc(N2C(=O)CC(Sc3nc(C)cc(C)n3)C2=O)cc1 (stereo not drawn)	uPA generation 5µM, GLP1R inv ag inconclusive, GLP1R cytotox inconclusive
COc1cccc(C(=O)c2c[nH]c(C(=O)NCc3ccco3)c2)c1	CCT chaperon mod -42
S=C(NC1CCCCC1)N(CCc1nc2ccccc2[nH]1)C1CCCC1	GLP1R inv ag 10µM, GLP1R cytotox inconclusive
CCc1ccc(CNC(=O)c2cnc3sc(N4CCCCC4)nn3c2=O)cc1	none (no result: uPA generation, MmCpn inh, CCT chaperon mod, GLP-1R agonist)
Cc1ccccc1N1CCN(C(=O)c2ccccc2NC(=O)c2ccccc2C(=O)O)CC1	CCT chaperon mod -66
Cc1cccc(CN(Nc2ccccc2)c2ccccc2)n1	GLP1R inv ag 10µM (no result: uPA generation, MmCpn inh)
Cc1cc(-c2nnc(SCC(=O)Nc3ccccc3C(F)(F)F)o2)c(C)n1-c1ccccc1	GLP1R inv ag 0.89µM
CCCN(CCC)CCNC(=O)Cn1ncc2c([nH]c3ccc(C)cc32)c1=O	none (no result: uPA generation, MmCpn inh, CCT chaperon mod, GLP-1R agonist)
CCN(CC)CC(O)c1ccc2ccc3ccc(O)cc3c2c1 (stereo not drawn)	GLP1R inv ag 11µM, GLP1R cytotox inconclusive (no result: MmCpn inh)
COc1ccccc1-n1c(-c2ccccc2)c[n+]2c1CCc1ccccc1-2	uPA generation 11µM!, GLP1R inv ag inconclusive, GLP1R cytotox inconclusive
CN(C)C(CNC(=O)c1cc(S(=O)(=O)N(C)c2ccccc2)ccc1Cl)c1ccccc1 (stereo not drawn)	GLP1R inv ag 10µM
COc1ccc(-c2onc(C)c2C)cc1S(=O)(=O)NCC1CCN(Cc2cc(C)ccc2C)CC1	none (no result: uPA generation, MmCpn inh, CCT chaperon mod, GLP-1R agonist)
Clc1cc(Cl)c(OCC#CI)cc1Cl	none (no result: uPA generation, MmCpn inh, CCT chaperon mod, GLP1R inv ag, GLP1R cytotox)
CC(C)(C)c1cc(CCC(=O)N2CCCC2)cc(C(C)(C)C)c1O	GLP1R inv ag inconclusive
CCc1cccc(C)c1NC(=O)CCS(=O)(=O)c1ccc2c(c1)oc(=O)n2C	none (no result: uPA generation, MmCpn inh, CCT chaperon mod, GLP-1R agonist)
CCn1c(SCC(=O)c2cc(C)n(C)c2C)nnc1-c1ccccc1	none
CCOC(=O)C1(Cc2cccc(OC)c2)CCN(Cc2cccc(OC)c2OC)CC1	GLP1R inv ag inconclusive
COc1ccc(C(=O)c2c[nH]c(C(=O)NCc3ccco3)c2)cc1	none
COc1ccc(C)cc1N=Nc1ccc(O)c2ncccc12	uPA generation 3.55µM, GLP1R inv ag inconclusive, GLP1R cytotox inconclusive
COc1ccc(NC(=O)Nc2cccc(NC(C)=O)c2)c(OC)c1	CCT chaperon mod -43
COc1nccnc1NS(=O)(=O)c1ccc(NC(=S)NC(=O)c2cccc(F)c2)cc1	CCT chaperon mod -63.4
COc1cc(OC)cc(-c2c(-c3ccc(F)cc3)c3cc(-c4cccc5[nH]ccc45)ccc3n2C)c1	MmCpn inh inconclusive, GLP1R inv ag 5.6µM
O=C(Nc1cc(Br)ccc1O)C1CC(c2c(F)cccc2Cl)=NO1 (stereo not drawn)	uPA generation 8.91µM, GLP1R inv ag inconclusive
COc1ccc(-c2csc(N(CCCN(C)C)C(=O)c3ccccc3C)n2)cc1	GLP1R inv ag 2.8µM, GLP1R cytotox inconclusive
COc1ccccc1NC(=O)N1CC=C(c2c[nH]c3ccccc23)CC1	none (no result: uPA generation, MmCpn inh, CCT chaperon mod, GLP-1R agonist)
COc1cccc(C2C(C(=O)Nc3ccccc3)=C(C)Nc3nnnn32)c1OC (stereo not drawn)	none (no result: uPA generation, MmCpn inh, CCT chaperon mod, GLP-1R agonist)
CCOc1cc(Cn2c(-c3ccc(O)c(OCC)c3)nc3ccccc32)ccc1O	GLP1R inv ag inconclusive (no result: uPA generation, MmCpn inh, CCT chaperon mod, GLP-1R agonist)
C/C(=N\Nc1ccc(F)cc1F)c1ccc(Br)s1	GLP1R inv ag 13µM
